# From PubChem
# CRFBP-R2 block – antagonists of CRF-BP/CRF-R2 complex, primary screen, cell-based, HEK293, calcium dye fluorescence, uHTS. CRF-induced calcium fluorescence. inhibition, % at 11.8 µM. 350,000 tested, 0.59% active;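 active means inhibition of the ligand-induced calcium signal above about 50% at the single tested concentration, limit read from the data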
# CRFBP-R2 agonist – agonists of CRF-BP/CRF-R2 complex, primary screen, cell-based, HEK293, calcium dye fluorescence, uHTS | calcium dye fluorescence (FLIPR); percent of saturating CRF peptide response | 350,000 tested, 0.46% active | activation, % at 13.2 µM | CRF-binding protein / CRF receptor 2 complex (human);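 active means activation of at least 50%, plus an integration ratio under a set limit after plate pattern correction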;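 further: plate controls were neutral control wells without compound for no effect and CRF at EC100 for full effect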
# iPSC survival up – enhancers of single-cell hiPSC survival, primary screen, ATPlite luminescence | 100% = ROCK inhibitor wells, 0% = DMSO | survival enhancement, % at 20 µM | 360,000 tested, 0.044% active; in the data active means survival enhancement above about 18%;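 further: cells exposed to compounds for 16 hours before the ATP read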
# H9c2 TAG inh – inhibitors of triacylglycerol accumulation, primary screen, cell-based, uHTS, fluorescence, H9c2; AID 651582, 2012; inhibition, % at 12.5 µM; H9c2 cells, Nile Red lipid (TAG) fluorescence; cells loaded with 200 µM oleic acid; 230,000 tested, 0.66% active;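 active means pattern-corrected inhibition of lipid staining of at least 50% with the nuclear-stain viability signal not falling by more than 50%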;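 further: 0% = DMSO wells and 100% = triacsin C control wells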
# SKN-1 inh – suppressors of acrylamide-induced Pgst-4::GFP reporter in worms, primary screen, SKN-1 inhibitor project, whole organism, uHTS, GFP/RFP fluorescence ratio, strain VP596. C. elegans VP596 Pgst-4::GFP/RFP ratio, 24 h. 360,000 tested, 0.49% active. AID 624304, 2012. inhibition, % at 21.8 µM;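 active means interference check ratio from 0.5 to 1.5 plus GFP to RFP signal ratio inhibition reaching or exceeding a fixed threshold, cut at about 30% in these data, passing the limit was not always enough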
# H9c2 protect – cardioprotection against H2O2-induced cell death, primary screen, uHTS, H9c2 cells, ATPLite luminescence | H9c2 cardiomyocytes, H2O2 injury protection, 2 h | protection from H2O2 cell death, % at 20 µM | 360,000 tested, 0.63% active | AID 588492, 2011;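 active means compounds giving at least 50% protection of heart cells from peroxide-induced death in the single-dose screen, raw or plate-pattern-corrected value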;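 further: 0% = DMSO wells with peroxide and 100% = DMSO wells without peroxide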
# * marks the source's active call; other numbers are inactive results; · = no result given. Rows were chosen to be rich in hits. Some 2.5% of all compounds tested hit in one or more screens of this group.
SMILES,CRFBP-R2 block,CRFBP-R2 agonist,iPSC survival up,H9c2 TAG inh,SKN-1 inh,H9c2 protect
COc1ccc(C)cc1NC(=O)N1CCCc2ccccc21,52.6*,1.8,5.2,·,0.3,-0.7
COc1ccc(S(=O)(=O)N2CCOCC2)cc1NC(=O)COC(=O)c1oc2ccccc2c1C,5.0,-1.0,0.8,3.4,11.5,-1.5
COc1ccc(CNC(C)C(=O)Nc2ccc3ccccc3c2)cc1OC (stereo unspecified),-2.9,-2.4,-0.4,-2.4,50.8*,1.6
C[C@@H]1CN([C@H](C)CO)S(=O)(=O)c2ccc(Br)cc2O[C@@H]1CN(C)C(=O)NC1CCCC1,7.8,3.6,4.2,-12.9,-3.1,-6.1
CCCCNC(=O)c1nc(-c2cnc(C)cn2)oc1-c1ccc(Cl)cc1,·,·,·,·,-0.2,·
C/C(=N\NC(=O)c1cccc(N/N=C(\C)c2ccncc2)c1)c1ccncc1,-14.6,-0.3,3.4,-10.8,19.5,68.3*
COC(=O)[C@@]12C[C@@H](CC(=O)N3CCN(C(=O)C4CC4)CC3)C(=O)N(Cc3ccco3)C1=CCC(C)(C)C2,·,·,·,·,-3.2,·
O=C(CCc1nc2ccccc2c(=O)[nH]1)NCCN1C(=O)S/C(=C\c2ccc(OC(F)F)cc2)C1=O,2.6,-0.7,-0.5,12.8,11.8,69.4*
N#CC(c1ccccc1)c1ccc2c(C(F)(F)F)cc(C(F)(F)F)nc2n1 (stereo unspecified),-36.3,8.6,4.4,8.3,18.0,-35.5
CC(=O)Nc1cc(C(N)=O)c(Cl)cc1Cl,72.3*,-1.4,-0.6,-2.8,11.7,0.4
Cc1ccc(-c2nc3ccc(Br)cn3c2Cc2cccc(Cl)c2)cc1,·,·,-0.1,·,34.2,-3.6
Oc1ccc(C[C@H]2CNCCN2CCCCC2CCCCC2)cc1,-9.5,-0.2,-4.0,44.3,10.3,7.2
CCOc1ccc(C2NC(=O)CCC2[N+](=O)[O-])cc1 (stereo unspecified),-1.2,4.4,-0.7,·,-3.0,6.3
COc1cc(OC)c2c(C)cc(=O)oc2c1C(CCN1CCOCC1)c1ccc2c(c1)OCO2 (stereo unspecified),-4.7,-2.8,-0.5,-3.0,10.8,0.7
CN(CCCNC(=O)Cn1c(=O)c2cccn2c2ccccc21)Cc1ccccc1,-6.1,-0.1,0.9,·,14.6,5.5
Cc1cccc(NC(=O)C(=O)NCC2CCCN2S(=O)(=O)c2ccccc2)c1 (stereo unspecified),0.4,0.2,0.7,2.1,15.0,1.1
O=C(NCC[C@H]1CC[C@H](NS(=O)(=O)c2ccccc2F)[C@@H](CO)O1)c1ccc(F)cc1,·,·,·,·,-7.4,·
COCCN1CCN(c2c3c(nc4cc(-c5cccc(F)c5)nn24)CCC3)CC1,-3.2,-0.5,1.1,32.2,14.9,86.2*
CC(OC(=O)Cc1n[nH]c(=O)c2ccccc12)C(=O)Nc1ccccc1[N+](=O)[O-] (stereo unspecified),-5.3,-0.4,-0.5,4.9,-9.3,72.5*
C1=C(c2ccccc2)CCN(c2nc3ccccc3n3cnnc23)C1,-13.6,3.8,0.1,0.3,-36.2,66.8*
COc1ccc(-c2oc(=O)c3cc(OC)c(OC)cc3c2/C=C/c2cccc([N+](=O)[O-])c2)cc1,2.4,2.6,-1.3,34.6,-19.9,2.6
c1ccc2c(c1)nc(N1CCOCC1)c1nncn12,-8.6,-1.6,2.2,18.8,25.1,2.6
CCOc1cc(N2CCOCC2)c(OCC)cc1NC(=O)c1ccc(OCc2c(C)noc2C)c(OC)c1,5.1,-4.3,-0.4,·,5.8,63.3*
COc1ccc(NS(=O)(=O)c2ccc3c(c2)n(C)c(=O)n3C)cc1,-25.4,3.1,0.3,·,36.8*,-5.2
CCOC(=O)C(=O)/C(=C\N(C)C)c1onc(-c2c(F)cccc2Cl)c1C(=O)OC,7.6,0.6,20.5*,8.2,-16.7,7.8
SMILES,CRFBP-R2 block,CRFBP-R2 agonist,iPSC survival up,H9c2 TAG inh,SKN-1 inh,H9c2 protect
Nc1nc(-c2ccc3c(c2)OCCO3)cs1,76.4*,6.4,-1.2,·,-5.5,-17.8
COc1ccc(-c2cc(C(=O)N(C)CC(=O)Nc3ccccc3C(F)(F)F)c3ccccc3n2)cc1OC,-9.1,-4.2,-0.2,23.3,6.0,39.9
O=C(CCC(=O)N1CCN(C2CCCC2)CC1)Nc1nnc(C(F)(F)F)s1,3.7,1.2,-1.5,·,-2.8,12.2
CC(C)(C)NC(=O)N1CCN(c2nc(-c3ccccc3)ns2)CC1,1.9,-0.2,-0.5,-21.3,6.4,-6.2
CC(C)CNC(=O)c1ccccc1Oc1ccccc1,7.8,-2.4,4.3,-12.4,-25.3,-9.7
Cc1ccccc1CNC(=O)c1ccccc1NS(C)(=O)=O,32.0,-1.5,-2.7,-4.3,-2.1,0.4
COc1ccc(/C=C2\CC/C(=C\c3ccc(OC)cc3OC)C2=O)c(OC)c1,-84.2,88.2*,0.5,-3.4,-0.4,-4.8
COc1ccc(F)cc1S(=O)(=O)NCC(=O)NCc1cc(=O)n(C)c(=O)n1C,76.5*,0.1,0.4,·,4.9,2.5
OC(CN1C2=NCCN2c2ccccc21)c1ccc2c(c1)OCO2 (stereo unspecified),51.8*,3.1,0.9,6.3,1.5,33.1
O=C(NNc1c2ccccc2nc2ccccc12)c1ccc(Cl)cc1,-1.1,-1.3,0.0,·,41.1*,-0.3
COc1ccc2oc(C(=O)NCCC(C)C)c(C)c2c1,79.4*,1.3,-0.3,2.4,-3.7,-3.8
Cn1c(=O)n(Cc2ccccc2F)c2ccccc21,-15.6,-1.0,0.1,-18.1,-7.2,0.7
COc1ccc(OCCN2CCC(C(=O)NC(c3ccc(F)cc3)c3ncccc3C)CC2)cc1 (stereo unspecified),·,·,-3.0,-2.4,10.6,-1.9
CCc1cc(CNC(=O)C2CCC(=O)N(Cc3cccc(F)c3)C2)on1 (stereo unspecified),24.3,-1.3,-0.3,18.2,2.4,-3.2
COc1ccc(C=Cc2ccc3ccccc3n2)c(OC)c1,-7.0,80.2*,-4.2,-8.1,17.3,-8.7
COC(=O)CN1C(c2ccc(Cl)cc2)=Nc2ccc(Cl)cc2C1c1ccccc1 (stereo unspecified),64.9*,-1.9,0.0,·,22.5,0.2
Nc1nn(-c2ccccc2)c(N)c1N=Nc1cccc(F)c1,8.1,-5.1,0.0,53.6*,12.8,-3.9
COc1c2c(c(OC)c3ccccc13)[C@@]1(OC2)O[C@H](CCO)C[C@H](O)[C@H]1O,101.3*,1.0,-0.3,-2.2,6.4,15.7
CSc1ccc(-c2cc(=O)c3ccccc3o2)cc1,-36.3,-1.5,-1.1,·,46.6*,41.5
CC[C@]1(C(=O)OC)[C@H]2C(=O)N(C)C(=O)[C@H]2[C@H]2CN=C(SCc3ccc(C#N)cc3)N21,1.5,-2.1,1.3,-1.1,-5.7,-11.8
CC1(C(=O)NCc2ccncc2)Cc2c(-c3cccc(C(F)(F)F)c3)ccnc2O1 (stereo unspecified),·,·,4.1,20.8,9.9,-2.1
Cc1ccccc1NC(=O)Cc1nc(COC(=O)c2cc([N+](=O)[O-])ccc2NCCO)cs1,60.6*,2.0,-0.2,-1.9,-3.9,7.2
CNC(=O)c1c(NC(=O)c2ccc(S(=O)(=O)N3CCCc4ccccc43)cc2)sc2c1CCN(C)C2,-128.2,158.6*,1.5,9.4,-16.0,1.1
COc1ccc(/C=C2\CCC(C3CCCC3)C2=O)c(OC)c1 (stereo unspecified),-1.4,-0.4,1.0,·,-13.2,-8.3
